Our source for the Inhibition values is ChEMBL document CHEMBL1157539, “Thousands of chemical starting points for antimalarial lead identification” (Nature, 2010).

Broadly, the Inhibition is how much of the control response was suppressed. Read a high Inhibition as a response far below the control.

The test system of the first test is Plasmodium falciparum. Briefly: GSK_TCMDC: Inhibition of Plasmodium falciparum 3D7 in whole red blood cells, using parasite LDH activity as an index of growth. Test compounds present at 2uM. The format is functional.
The compound `Cc1ccc2[nH]c(-c3ccc(C=CC(=O)NCc4ccc(Cl)c(Cl)c4)cc3)nc2c1` displayed an Inhibition of 96%.
Same read-out and setting: the same measure for `COc1ccc(-c2cccc(NC(=O)c3ccccc3)c2)cc1CN1CCCN(C)CC1.O=C(O)C(F)(F)F`: 98%; for `CC(C)CCNCc1ccc(OCc2ccccc2COc2ccc(CNCCC(C)C)cc2I)c(I)c1.Cl`: 100%.
Same read-out and setting: the value for `COc1cc2ccccc2cc1CNCCCCCCNCc1cc2ccccc2cc1OC.CS(=O)(=O)O` was 100%.
`CC(C)=C(C(=O)OCc1ccccc1)N1C(=O)[C@@H](NC(c2ccccc2)(c2ccccc2)c2ccccc2)[C@H]1[S+]([O-])CC(=O)OC(C)(C)C` (stereo not given in full) showed an Inhibition of 92%.
In the case of `O=C(NCCCCCN1CCC(c2c[nH]c3ccccc23)CC1)Nc1ccc(I)cc1`, the Inhibition is 100%.
Still for that read-out and setting: the value for `COc1ccc(CON2C(=N)N=C(N)NC2(C)C)cc1OC.Cl` was 96%; that for `CCNc1cc(CCCC(=O)OCC)nc(Nc2ccc(C)cc2)n1.O=C(O)C(F)(F)F` was 100%.
Still for that read-out and setting: the value for `COc1cc2nc(NCCc3ccccc3)nc(NC(C)c3ccccc3)c2cc1OC` (stereo not given) was 99%; that for `O=C(Nc1ccc(-c2cccc(-c3nc4ccccc4[nH]3)c2)cc1)Nc1ccsc1` was 100%.
The same measure, in the same setting: the same measure for `Cc1cccc(Nc2nccc(Nc3cccc(C(=O)NCCN4CCOCC4)c3)n2)c1`: 91%; for `CCCOc1ccc(NC(=O)c2cccs2)cc1Cl`: 88%; for `O=C(/C=C/c1ccc(Cl)cc1)NCCCCCN1CCN(C(=O)Nc2ccc(Cl)c(C(F)(F)F)c2)CC1`: 94%.
`Cc1n[nH]c2ccc(-c3ccc4nccc(N5CCC(N)CC5)c4c3)cc12.Cl` gave an Inhibition of 100%.
The same measure, in the same setting: the value for `NC(=O)C1CCN(Cc2cccc(-c3cccc(-c4nc5cc(C(F)(F)F)ccc5[nH]4)c3)c2)CC1.O=C(O)C(F)(F)F` was 100%; that for `Cn1cncc1C(=O)Nc1ccc(-c2cccc(-c3nc4cc(F)ccc4[nH]3)c2)cc1` was 100%.
Still for that read-out and setting: the value for `Cc1cc(NCCC(=O)NCc2cccc(F)c2)nc(Nc2ccccc2)n1.O=C(O)C(F)(F)F` was 94%; that for `CC(C)NCc1ccc(-c2cccc(NC(=O)c3ccc(F)cc3)c2)cc1.O=C(O)C(F)(F)F` was 91%; that for `Cc1ccc(NC(=O)c2cccc(CN3CCCN(Cc4cccc(O)c4)CC3)c2)cc1F.O=C(O)C(F)(F)F` was 99%.
Same read-out and setting: the value for `CS(=O)(=O)c1ccc(-n2nc(C(F)(F)F)cc2-c2ccc(C=NOCC(=O)O)o2)cc1` was 87%.
`N#Cc1cccc(NC(=O)Nc2ccc(-c3ccc(-c4nc5cc(C(F)(F)F)ccc5[nH]4)cc3)cc2)c1` had an Inhibition of 100%.
On the same count and under the same terms, the value for `COc1cccc2c(C)cc(NCc3ccc(Cl)cc3)nc12` was 97%.
Same read-out and setting: the same measure for `CCCNC(=O)Nc1ccc(N(C)c2ccnc(NC3CC3)n2)cc1`: 100%.
Same read-out and setting: the same measure for `CCCCC(=O)N(CCOC)Cc1ccc(-c2ccc(CNCCC)cn2)cc1.O=C(O)C(F)(F)F`: 99%.
`O=S(=O)(c1c(Cl)cccc1Cl)N1CCCCC(c2ccc(C(F)(F)F)cc2)=N1`: the Inhibition is on record as 99%.
Still for that read-out and setting: the value for `O=C1CC(C(=O)O)CC(=O)N1` was 94%; that for `N#Cc1ccc(N[C@@H](CC2CCCCC2)C(=O)N[C@@H]2CCCc3ccccc32)c2ccccc12.O=C(O)C(F)(F)F` was 99%; that for `Cl.O=C(c1ccc(-c2ccc(Cl)cc2)o1)N1CCc2cc3nccc(N4CCN5CCC[C@H]5C4)c3cc21` was 100%.
The same measure, in the same setting: the value for `COc1ccc(CSC2CCCCC23NC(=S)NC3=S)cc1` (stereo not given) was 97%.
Still for that read-out and setting: the value for `CCOc1cc(C(=O)Nc2cccnc2)cc(Br)c1OCCC(C)C` was 88%.
Regarding `CN1CCN(CCc2ccc3nc(-c4csc(Cc5cc(Cl)ccc5OCc5ccccc5)n4)[nH]c3c2)CC1`, the Inhibition amounted to 100%.
The same measure, in the same setting: the value for `COc1ccc2nccc([C@@H](O)CN3CCC(NC(=O)c4ccc(Cl)c(Cl)c4)CC3)c2c1` was 96%; that for `Cc1nc(Nc2cc(Cl)ccc2O)nc(Nc2cc(Cl)ccc2O)c1[N+](=O)[O-]` was 98%.
The compound `COCCOc1ccc(Nc2nccc(-c3c(-c4cccc(NC(=O)c5c(F)cccc5F)c4)nn4ccccc34)n2)cc1F` had an Inhibition of 90%.
Compound `Cc1cc(=NN=Cc2ccc(Cl)cc2)c2ccccc2[nH]1` had an Inhibition of 100%.
The same measure, in the same setting: the value for `Cc1cnc(CNCc2ccc(S(=O)(=O)Nc3ccc(Oc4cccc(Cl)c4)cc3)cc2)cn1.O=C(O)C(F)(F)F` was 97%.
Still for that read-out and setting: the value for `CCC(C)NCCC(c1ccccc1)c1ccccc1O.Cl` (stereo not given) was 97%; that for `CN(C)CCNCc1ccc(-c2ccc3c(Nc4ccc(F)cc4Cl)ccnc3c2)o1` was 100%.
On the same count and under the same terms, the value for `CC(C)(C)c1ccc(NC(=O)c2ccc(CN3CCCN(CC4CCCCC4)CC3)cc2)cc1.O=C(O)C(F)(F)F` was 99%; that for `CN1CCCN(Cc2cccc(-c3cccc(NC(=O)c4cccc(C#N)c4)c3)c2)CC1.O=C(O)C(F)(F)F` was 95%.

In a further test the test system is Plasmodium falciparum. Briefly: GSK_TCMDC: Inhibition of Plasmodium falciparum Dd2 in whole red blood cells, using parasite LDH activity as an index of growth. Test compounds present at 2uM. It is filed as functional.
On to `Cc1ccc2[nH]c(-c3ccc(C=CC(=O)NCc4ccc(Cl)c(Cl)c4)cc3)nc2c1`, for which the Inhibition stood at 18%.
Compound `COc1ccc(-c2cccc(NC(=O)c3ccccc3)c2)cc1CN1CCCN(C)CC1.O=C(O)C(F)(F)F` had an Inhibition of 25%.
On the same count and under the same terms, the same measure for `CC(C)CCNCc1ccc(OCc2ccccc2COc2ccc(CNCCC(C)C)cc2I)c(I)c1.Cl`: 78%.
With `COc1cc2ccccc2cc1CNCCCCCCNCc1cc2ccccc2cc1OC.CS(=O)(=O)O`, the Inhibition is 24%.
On the same count and under the same terms, the same measure for `CC(C)=C(C(=O)OCc1ccccc1)N1C(=O)[C@@H](NC(c2ccccc2)(c2ccccc2)c2ccccc2)[C@H]1[S+]([O-])CC(=O)OC(C)(C)C` (stereo not given in full): 78%; for `O=C(NCCCCCN1CCC(c2c[nH]c3ccccc23)CC1)Nc1ccc(I)cc1`: 0%.
Same read-out and setting: the same measure for `COc1ccc(CON2C(=N)N=C(N)NC2(C)C)cc1OC.Cl`: 97%; for `CCNc1cc(CCCC(=O)OCC)nc(Nc2ccc(C)cc2)n1.O=C(O)C(F)(F)F`: 63%.
In turn, `COc1cc2nc(NCCc3ccccc3)nc(NC(C)c3ccccc3)c2cc1OC` (stereo not given) registered an Inhibition of 100%.
On the same count and under the same terms, the value for `O=C(Nc1ccc(-c2cccc(-c3nc4ccccc4[nH]3)c2)cc1)Nc1ccsc1` was 90%.
For the compound `Cc1cccc(Nc2nccc(Nc3cccc(C(=O)NCCN4CCOCC4)c3)n2)c1`, the Inhibition was determined as 11%.
Still for that read-out and setting: the value for `CCCOc1ccc(NC(=O)c2cccs2)cc1Cl` was 86%.
`O=C(/C=C/c1ccc(Cl)cc1)NCCCCCN1CCN(C(=O)Nc2ccc(Cl)c(C(F)(F)F)c2)CC1` returned an Inhibition of 5%.
Consider `Cc1n[nH]c2ccc(-c3ccc4nccc(N5CCC(N)CC5)c4c3)cc12.Cl`, for which the Inhibition was determined as 100%.
On the same count and under the same terms, the value for `NC(=O)C1CCN(Cc2cccc(-c3cccc(-c4nc5cc(C(F)(F)F)ccc5[nH]4)c3)c2)CC1.O=C(O)C(F)(F)F` was 100%.
On the same count and under the same terms, the same measure for `Cn1cncc1C(=O)Nc1ccc(-c2cccc(-c3nc4cc(F)ccc4[nH]3)c2)cc1`: 23%; for `Cc1cc(NCCC(=O)NCc2cccc(F)c2)nc(Nc2ccccc2)n1.O=C(O)C(F)(F)F`: 15%; for `CC(C)NCc1ccc(-c2cccc(NC(=O)c3ccc(F)cc3)c2)cc1.O=C(O)C(F)(F)F`: 7%.
The same measure, in the same setting: the same measure for `Cc1ccc(NC(=O)c2cccc(CN3CCCN(Cc4cccc(O)c4)CC3)c2)cc1F.O=C(O)C(F)(F)F`: 45%; for `CS(=O)(=O)c1ccc(-n2nc(C(F)(F)F)cc2-c2ccc(C=NOCC(=O)O)o2)cc1`: 0%; for `N#Cc1cccc(NC(=O)Nc2ccc(-c3ccc(-c4nc5cc(C(F)(F)F)ccc5[nH]4)cc3)cc2)c1`: 100%.
Consider `COc1cccc2c(C)cc(NCc3ccc(Cl)cc3)nc12`, for which the Inhibition is 5%.
The same measure, in the same setting: the same measure for `CCCNC(=O)Nc1ccc(N(C)c2ccnc(NC3CC3)n2)cc1`: 88%; for `CCCCC(=O)N(CCOC)Cc1ccc(-c2ccc(CNCCC)cn2)cc1.O=C(O)C(F)(F)F`: 68%; for `O=S(=O)(c1c(Cl)cccc1Cl)N1CCCCC(c2ccc(C(F)(F)F)cc2)=N1`: 98%.
The same measure, in the same setting: the value for `O=C1CC(C(=O)O)CC(=O)N1` was 88%.
The same measure, in the same setting: the same measure for `N#Cc1ccc(N[C@@H](CC2CCCCC2)C(=O)N[C@@H]2CCCc3ccccc32)c2ccccc12.O=C(O)C(F)(F)F`: 99%.
As for `Cl.O=C(c1ccc(-c2ccc(Cl)cc2)o1)N1CCc2cc3nccc(N4CCN5CCC[C@H]5C4)c3cc21`, the Inhibition is on record as 86%.
On the same count and under the same terms, the same measure for `COc1ccc(CSC2CCCCC23NC(=S)NC3=S)cc1` (stereo not given): 0%; for `CCOc1cc(C(=O)Nc2cccnc2)cc(Br)c1OCCC(C)C`: 51%.
On the same count and under the same terms, the same measure for `CN1CCN(CCc2ccc3nc(-c4csc(Cc5cc(Cl)ccc5OCc5ccccc5)n4)[nH]c3c2)CC1`: 97%; for `COc1ccc2nccc([C@@H](O)CN3CCC(NC(=O)c4ccc(Cl)c(Cl)c4)CC3)c2c1`: 57%; for `Cc1nc(Nc2cc(Cl)ccc2O)nc(Nc2cc(Cl)ccc2O)c1[N+](=O)[O-]`: 83%.
Same read-out and setting: the same measure for `COCCOc1ccc(Nc2nccc(-c3c(-c4cccc(NC(=O)c5c(F)cccc5F)c4)nn4ccccc34)n2)cc1F`: 60%.
For the compound `Cc1cc(=NN=Cc2ccc(Cl)cc2)c2ccccc2[nH]1`, the Inhibition is recorded as 87%.
On the same count and under the same terms, the value for `Cc1cnc(CNCc2ccc(S(=O)(=O)Nc3ccc(Oc4cccc(Cl)c4)cc3)cc2)cn1.O=C(O)C(F)(F)F` was 0%; that for `CCC(C)NCCC(c1ccccc1)c1ccccc1O.Cl` (stereo not given) was 74%; that for `CN(C)CCNCc1ccc(-c2ccc3c(Nc4ccc(F)cc4Cl)ccnc3c2)o1` was 100%.
With `CC(C)(C)c1ccc(NC(=O)c2ccc(CN3CCCN(CC4CCCCC4)CC3)cc2)cc1.O=C(O)C(F)(F)F`, the Inhibition was found to be 64%.
On the same count and under the same terms, the same measure for `CN1CCCN(Cc2cccc(-c3cccc(NC(=O)c4cccc(C#N)c4)c3)c2)CC1.O=C(O)C(F)(F)F`: 33%.
